PubChem BioAssay AID2391 (Southern Research Specialized Biocontainment Screening …, 2010)
In all, about 310,000 compounds went through this assay and about 410 (0.13%) were called active. Inconclusive results (about 2%) are left out. The rule behind the calls is not given here. Only a sample is shown. Results with a measured potency or affinity are listed apart.

Test: RSV antiviral activity via CPE protection, HEp-2 cells, primary 10 µM value included (AID 2391)
Conditions: RSV-induced CPE inhibition, at 10 µM, stronger effect = higher value

CPE inhibition, inactive:
COC(=O)CC(c1ccc(C#N)cc1)n1c(C)ccc1C (stereo not drawn) -0.14%
Cc1ccccc1COn1nnc2ccc(S(=O)(=O)N3CCOCC3)cc21 -1.48%
O=C(NC1CCCCC1)N1CCN(c2ncccn2)CC1 2.35%
COc1ccccc1-n1c(SCC(=O)Nc2ccc(Br)cc2)nc(O)cc1=O 0.85%
COC(=O)Nc1ccc(S(=O)(=O)N(CCO)CCO)cc1 -0.61%
Cc1cccc(NC(=O)c2ccc(COc3ccc(Cl)cc3Cl)o2)n1 -0.26%
O=c1[nH]c(C2CCCN(S(=O)(=O)c3ccccc3)C2)nc2c1nnn2Cc1ccc(OC(F)(F)F)cc1 (stereo not drawn) 1.75%
CC(C)[N+](C)(C)CC#CC(O)(c1ccccc1)c1ccccc1 -0.2%
N#Cc1ccc(CN2CCN(C(=O)CC(NC(=O)c3ccccc3)c3ccccc3)CC2)cc1 (stereo not drawn) 2.31%
COC(=O)/C=C1\S/C(=N/NC(=O)c2ccc(OC)cc2)NC1=O -1.09%
C/C(N)=C(/C#N)C(=O)COC(=O)c1ccc(O)cc1 1.45%
C/C(N)=C(/C#N)C(=O)COC(=O)c1ccc(C#N)cc1 0.83%
O=C1CC(C(=O)N2CCc3ccccc32)CN1c1ccc(F)cc1 (stereo not drawn) 2.7%
O=C(CNC(=O)c1ccc(Cl)cc1)OCc1nc2ccccc2s1 3.12%
Cc1cc(-c2nc3cccnc3s2)ccc1NS(=O)(=O)c1cccs1 3.81%
Cc1ccc(-c2nc3cccnc3s2)cc1NS(C)(=O)=O 0.25%
CCOc1ccc(NC(=O)CN(C)S(=O)(=O)c2ccc(-c3ccc(=O)[nH]n3)s2)cc1 3.93%
CCOC(=O)c1ccc(NC(=S)N2CCSC2c2ccc(Cl)cc2)cc1 (stereo not drawn) 52%
CCOC(=O)c1ccc(NC(=S)N2CCSC2c2ccc(OC)cc2)cc1 (stereo not drawn) 11.4%
O=C(Cn1ncc2c1-c1ccccc1OC2)N1CCN(Cc2ccccc2)CC1 -1.42%
COc1ccc(C(=O)NN2CCCCC2)cc1OC 1.22%
COc1ccccc1COCC(O)CN1CCN(S(=O)(=O)c2cccc(F)c2)CC1 (stereo not drawn) 0.54%
Cc1ccc(NC(=O)CC(N)=S)cc1 0.37%
CC(=O)COc1ccc2c3c(c(=O)oc2c1)CCCC3 27%
O=C(O)COc1ccc2c3c(c(=O)oc2c1)CCCC3 -1.38%
O=C(O)c1ccccc1NCc1ccco1 0.7%
CC(=O)Nc1ccc(S(=O)(=O)n2cnc3cc(C)c(C)cc32)cc1 14.6%
COc1ccc(/C(C)=N/NC(=O)CNC(=O)/C=C/c2ccccc2OC)cc1 2.31%
CCc1ccc(/C(C)=N/NC(=O)CNC(=O)/C=C/c2ccccc2OC)cc1 5.6%
O=c1cc(CN2CCN(C/C=C/c3ccccc3)CC2)c2cc(O)c(-c3ccccc3)cc2o1 2.21%
CC(=O)NCCN=C(C)c1sc2ccccc2c1O 2.52%
CCCCNC(=O)CC1N=C2c3ccccc3N=C(SCC(=O)Nc3cccc(OC)c3)N2C1=O (stereo not drawn) 0.81%
CCCCNC(=O)CC1N=C2c3ccccc3N=C(SCC(=O)Nc3ccccc3OC)N2C1=O (stereo not drawn) 8.13%
Cn1ccnc1SCC(=O)Nc1cccc(S(=O)(=O)N2CCCCC2)c1 5.08%
O=C(Nc1nc(-c2ccc(Cl)cc2Cl)cs1)C1CCCO1 (stereo not drawn) 7.12%
COc1ccc(C(=O)NCc2nc3ccccc3[nH]2)cc1OC 1.66%
COc1cc(/C=C/C(=O)NCc2nc3ccccc3[nH]2)cc(OC)c1OC 3.24%
CCCSC1=C(C#N)C(c2cccs2)CC(=O)N1 (stereo not drawn) 0.6%
CC1=C(C(=O)OC(C)C)C2(O)C(=O)c3ccccc3C2(O)N1 (stereo not drawn) 0.34%
CC(C)CNC(=O)c1cc([N+](=O)[O-])ccc1N1CCCCC1 1.62%
CC12CCC(=O)C=C1CCC1C2C(=O)CC2(C)C1CC[C@]2(O)C(=O)CO (stereo partly drawn) 1.47%
CC(CCc1ccc(O)cc1)NCc1ccc(Cl)cc1Cl (stereo not drawn) 0.07%
CC(CCc1ccc(O)cc1)NCCC(c1ccccc1)c1ccccc1 (stereo not drawn) 1.43%
COc1ccc(C(=O)NCc2nnc(SCC(=O)N3CCC(C)CC3)o2)cc1 1.04%
Cc1ccc(C2(c3ccc(C)cc3)CC2C(=O)NC(C)C)cc1 (stereo not drawn) 10.9%
O=C(Nc1cccc(C(=O)Nc2cccc(C(F)(F)F)c2)c1)c1ccc(=O)[nH]c1 0.31%
Cc1cc(OC(C)C(=O)NCCN2CCOCC2)c2c(C)cc(=O)oc2c1 (stereo not drawn) 1.3%
COC(=O)Nc1ccc(S(=O)(=O)N2CCCc3ccccc32)cc1 1.75%
CC(=O)Nc1ccc(S(=O)(=O)N2CCCc3ccccc32)cc1 1.45%
COc1ccccc1CCNS(=O)(=O)c1cc2c3c(c1)CCN3C(=O)CC2 2.18%
CC(=O)c1cc2c(cc1NC(=O)c1ccc(C)cc1)OCO2 1.4%
Cc1cccc2nc(-c3cccc(NC(=O)c4ccc(Cl)cc4)c3)cn12 6.87%
COc1ccc(CC(=O)Nc2cccc(-c3cn4ccccc4n3)c2)cc1 20.4%
Cc1cc(Cl)cc(C)c1OCCCCCn1ccnc1 16.9%
Cc1cc(Cl)cc(C)c1OCCCCn1ccnc1 0.28%
Cc1cc(C(=O)Nc2ccccc2C)c2ccccc2n1 -1.47%
CCn1c(SC)nnc1-c1nn(-c2ccccc2)ccc1=O 3.93%
CCn1c(SCc2ccc(F)cc2)nnc1-c1nn(-c2ccccc2)ccc1=O 5.54%
CCOc1ccc(Nc2ccc(S(=O)(=O)N3CCN(C)CC3)cc2[N+](=O)[O-])cc1OCC 2.73%
C/C(N)=C(/C#N)C(=O)CSc1nc2ccccc2c(=O)n1-c1ccc(C)c(Cl)c1 3.58%
C/C(N)=C(/C#N)C(=O)CSc1nc2ccccc2c(=O)n1-c1ccc(C)cc1 1.33%
COC(=O)c1cc2n3ccccc3c(C)c(-c3ccccc3)c-2c1C(=O)OC 25.1%
COC(=O)c1cc2c(C)c(C)c3ccccn3c-2c1C(=O)OC 2.03%
COc1ccc(NC(=O)C2C3C=CC4(O3)C2C(=O)N(CCN2CCCCC2C)C4C(=O)NC2CCCCC2)cc1 (stereo not drawn) -0.76%
Cc1[nH]c2ccc(-c3nnc(SCC(=O)c4ccc(F)cc4)o3)cc2c1C -1.57%
Cc1cc(C)c(C)c(C(=O)CSc2nnc(-c3ccc4[nH]c(C)c(C)c4c3)o2)c1C 55.5%
COc1cc(C)c(C(C)C)cc1S(=O)(=O)n1cnc(C)c1 11.6%
Cc1cc(C)c2c(-n3cccc3)c(C(=O)NNS(=O)(=O)c3ccc(Br)cc3)sc2n1 53.3%
Cc1cc(C)c2c(-n3cccc3)c(C(=O)NNS(=O)(=O)c3ccccc3)sc2n1 15.3%
COc1ccc(N(CC(=O)NCc2ccc(Cl)cc2)S(=O)(=O)c2c(C)n[nH]c2C)cc1 2.71%
O=C(O)c1cc(NS(=O)(=O)c2cccs2)cc(NS(=O)(=O)c2cccs2)c1 0.42%
Cc1cc(C)n2nc(-c3ccccc3)cc2n1 -2.3%
COc1ccc(-c2cc3nc(C)cc(C)n3n2)cc1 2.75%
COc1ccc(CNc2ncnc3sccc23)cc1OC 0.7%
COc1ccc(NCC(=O)Nc2cc(S(=O)(=O)N3CCOCC3)ccc2N2CCOCC2)c(OC)c1 1.68%
COc1ccccc1CC(=O)Nc1cc(S(=O)(=O)N2CCOCC2)ccc1N1CCOCC1 0.24%
CC1CCCC(C)N1C(=O)CSc1nccc(=O)[nH]1 (stereo not drawn) 0.35%
Cc1ccc2nc(Cc3ccc(N)cc3)[nH]c2c1 -0.3%
Nc1ccc2nc(Cc3ccccc3)[nH]c2c1 -1.63%
Nc1ccc(C(=O)OCc2nc3ccccc3[nH]2)cc1 1.24%
COC(=O)c1ccc(C(=O)OCc2nc3cc4ccccc4cc3[nH]2)cc1 2.73%
Cc1cccc(N2CCN(C(=O)C3CCC(=O)N(C4CC4)C3)CC2)c1C (stereo not drawn) -0.26%
O=C(Cc1ccc(-n2c(=O)c3ccccc3n(CC(=O)Nc3ccc(F)cc3F)c2=O)cc1)NCc1ccco1 -0.99%
CCN(CC(=O)Nc1ccc(OC)cc1)C(=O)c1ccccc1Sc1ccccc1C#N -1.42%
COc1ccc(NC(=O)C2CCCN2S(=O)(=O)c2cccc3cccnc23)c(OC)c1 (stereo not drawn) 7.4%
COc1ccccc1CNC(=O)C1CCCN(S(=O)(=O)c2cccc3cccnc23)C1 (stereo not drawn) 0.63%
Cc1ccccc1NC(=O)C1CCCN(S(=O)(=O)c2cccc3cccnc23)C1 (stereo not drawn) 0.2%
Cc1cc(C)cc(NC(=O)C2CCCN2S(=O)(=O)c2cccc3cccnc23)c1 (stereo not drawn) 58.5%
Cc1ccc(NC(=O)C2CCCN2S(=O)(=O)c2cccc3cccnc23)cc1F (stereo not drawn) 52.8%
COc1ccccc1CNC(=O)C1CCN(S(=O)(=O)c2cccc3cccnc23)CC1 3.16%
COc1cccc(CN2CC(C(=O)NCCn3ccc(C)n3)CCC2=O)c1 (stereo not drawn) 0.1%
Cc1ccc2[nH]c(=O)c(N3CCOCC3)c(-c3ccccc3)c2c1 0.29%
CSCCC1NC(=O)N(CC(=O)Nc2c(C(C)C)cccc2C(C)C)C1=O (stereo not drawn) -0.56%
